Screening data as filed in PubChem BioAssay.
ATXN2 expr inh: ATXN2 expression inhibition; Potency, µM (highest dose often 57 µM), for inactives: at the highest dose activity change, negative = inhibition, hits mostly inhibitors; AID 1745845; HEK-293 ATXN2-luciferase reporter, luminescence, 24 h; actives 0.72% (n = 360,000); note: % is set by controls: 0 for no effect and ±100 for the full control effect; nearly all actives have a fitted effect of over 55% in size
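qHTS (up to 57 uM final) was run with 24 h compound exposure of reporter cells at 37 °C. Each well was multiplexed: SteadyGlo luminescence measured ATXN2-luciferase expression after a fluorogenic Gly-Phe-AFC viability readout (25 uM final).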
KB-V1 MDR tox: kills drug-selected multidrug resistant KB-V1 cells; KB-V1 MDR cells viability, CellTiter-Glo, 72 h; Potency, µM (top dose mostly 46.1 µM), actives largely listed as cytotoxic; actives 3.4% (n = 400,000); note: % is set by controls: 0 for no effect and ±100 for the full control effect; nearly all actives have a fitted effect of over 60% in size
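KB-V1 cells (P-gp-expressing MDR subline of KB-3-1) in phenol-red-free DMEM with 10% FBS were exposed to library compounds over a concentration series for 72 h at 37 degrees C. Viability read by CellTiter-Glo luminescence; concentration-effect curves fitted after normalization.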
TGFb SMAD3 inh: blocks TGF-b signaling. AID 588855. Potency, µM (titrated, usually from 46.1 µM), for the others: at the highest dose activity, negative = inhibition, hits mostly inhibitors. actives 1.2% (n = 410,000). HepG2 CAGA-GFP TGF-b/SMAD3 reporter, GFP fluorescence, 18 h; TGF-beta stimulated, 500 pg/mL final; note: % is set by controls: 0 for no effect and ±100 for the full control effect; nearly all actives have a fitted effect of over 65% in size
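TGF-beta reporter screen: HEPG2 CAGA-GFP, 1% FBS, 500 pg/mL TGF-beta final, 18 h; per-cell GFP summed per well; curves fitted and categorized by class.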
HepG2 tox: HepG2 cytotoxicity, counter-screen for TGF-b inhibitors | HepG2 CAGA-GFP viability, ATP luminescence, 18 h | Potency, µM (highest dose often 46.1 µM), without a hit: top-dose activity change, negative = cytotoxicity, hits mostly cytotoxic | actives 0.76% (n = 410,000)
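CellTiter-Glo luminescence gave cytotoxicity after 18 hours at 37 degrees C. The cells were HepG2 CAGA-GFP in 1% FBS DMEM, stimulated with 500 pg/mL TGF-beta after compound addition. %Activity was normalised to no-cell wells (complete cell-killing) and DMSO (no toxicity), and curves were fitted and classified.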
KB-3-1 cytotox: KB-3-1 parental cell cytotoxicity; KB-3-1 viability, CellTiter-Glo ATP luminescence, 72 h; Potency, µM (top dose mostly 46.1 µM), hits mostly cytotoxic; actives 1.4% (n = 400,000); note: % is set by controls: 0 for no effect and ±100 for the full control effect; nearly all actives have a fitted effect of over 60% in size
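Cytotoxicity in the drug-sensitive parental line KB-3-1 was scored as loss of CellTiter-Glo luminescence following 72 h incubation with compound. Values come from curve fitting of normalized concentration-response data.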
ATXN viability: viability counter-screen for ATXN expression inhibitors; actives 0.49% (n = 400,000); Potency, µM (top dose mostly 56.7 µM), hits mostly cytotoxic; S2 cells (HEK-293 line with an ATXN2-luciferase reporter) viability, CellTiter-Fluor protease fluorescence, 24 h; AID 651635; note: nearly all actives have a fitted effect of over 40% in size
Active calls of the source: *; i = inactive; ? = inconclusive; . = not tested or not shown; ! = not confirmed by another sample. Hits are enriched below; roughly 5.9% of the tested compounds scored in any of these assays. Calls come from the whole dose curve; as a rule, active = well fitted curve in the direction sought with a large enough effect; inconclusive = small, poorly fitted or top-dose-only effect, or another doubt; inactive = no such curve, though single readings can be large; an effect the other way counts as inactive or inconclusive. Potency is the fitted concentration of half-maximal effect.

SMILES | ATXN2 expr inh | KB-V1 MDR tox | TGFb SMAD3 inh | HepG2 tox | KB-3-1 cytotox | ATXN viability
CC(=O)N1CCN(C(=O)c2cc(C)nc3ccccc23)CC1 | . | i | 3.1% | 18.1% | i | i
CN(C)c1ccc(CNC(=O)C2(C)Cc3c(-c4ccc(N(C)C)cc4)ccnc3O2)cc1 (stereo not given) | ? | i | -5.5% | -7.3% | ? | i
CC(=O)c1ccc(S(=O)(=O)Nc2cccc(-c3ccc4nncn4n3)c2)cc1 | -11.4% | i | -19.1% | -13.9% | i | i
Cc1ccc2c(c1)nnn2C1CCN(S(=O)(=O)c2cccc(S(=O)(=O)N(C)C)c2)CC1 | -36.9% | i | 10.7% | -42.9% | i | i
Cc1ccc(CNC(=O)c2ccc3c(c2)nc2n3CCCC2)cc1 | . | . | -26.7% | -23.8% | . | .
CS(=O)(=O)N1CCc2cc(-c3csc(NC(=O)Cc4cccs4)n3)ccc21 | 17.8µM* | i | ? | -35.3% | i | ?
Cc1ccc(CN2CC(N3CCCCC3)CS2(=O)=O)cc1 (stereo not given) | 6.2% | i | -28.4% | 0.3% | i | i
COc1ccc(NC(=O)CCCC2CCCCC2)cc1S(=O)(=O)N1CCCCC1 | -4.7% | 9.2µM* | ? | 0.8% | ? | i
CC(=O)n1c(-c2ccccc2)c(CO)c2ccccc21 | 2.2% | i | -0.8% | 1.3% | i | i
COc1ccc(-c2nnc(SCC(=O)Nc3cccc(Cl)c3)o2)cc1 | 54.0% | 16.4µM* | -1.9% | -32.3% | ? | i
Cc1ccc2c(c1)nnn2C1CCN(CC(=O)N(c2ccccc2)c2ccccc2)CC1 | . | 9.2µM* | ? | -50.7% | ? | ?
CS(=O)(=O)N(CC(=O)Nc1ccccc1Sc1ccccc1)C1CCCCC1 | -12.6% | 5.8µM* | ? | -17.6% | ? | i
COc1cc2c(cc1NC(=O)C(Cl)Cl)-c1ccc(NC(=O)C(Cl)Cl)cc1C2 | -16.5% | 14.6µM* | 4.47µM* | 7.94µM* | ? | .
CCOC(=O)c1scc(-c2ccc(C)cc2)c1S(=O)(=O)N1CCN(c2ccccc2)CC1 | -21.3% | i | -26.0% | -8.1% | i | i
CNC(=O)[C@]1(C(F)(F)F)C[C@H](CCC2CCCCC2)CCCO1 | . | . | ? | -21.8% | . | .
O=[N+]([O-])c1cc(Br)c(Nc2ccccc2)c([N+](=O)[O-])c1 | . | 16.4µM* | 17.8µM* | -121.2% | ? | 12.6µM*
CCc1nnc(NC(=O)CSc2nc(C)c3c(c2C#N)CCCC3)s1 | -5.1% | ? | -12.8% | -13.2% | ? | .
CC1CCN(c2oc(-c3cccs3)nc2S(=O)(=O)c2ccc(Cl)cc2)CC1 | -7.5% | i | ? | -3.7% | i | i
Cc1cccc(-c2nc(CN3CCCC(C(=O)NC4CCCCCC4)C3)c(C)o2)c1 (stereo not given) | -17.1% | 20.6µM* | 11.2µM* | -59.0% | i | ?
COc1ccc2c(c1)C/C(=C\c1ccc(N(C)C)cc1)C2=O | . | i | 182.6% | -25.3% | i | .
COc1cc2ncnc(Nc3ccc(F)c(Cl)c3)c2cc1NC(=O)C=CCN1CCCCC1 | 30.6µM* | . | . | . | . | .
CCCc1c(-c2cccc(Cl)c2)ncn1Cc1cccc(-c2ccccc2)c1 | . | 20.6µM* | . | . | ? | .
Cc1c(C(=O)N2CCCC2)sc2ncnc(NCCN(C)C)c12 | . | . | . | . | . | i
CC(C)N1CCN(c2ccc(OC[C@H]3CO[C@](Cn4cncn4)(c4ccc(Cl)cc4Cl)O3)cc2)CC1 | ? | ? | ? | 12.6µM* | ? | ?
O=C(NCCCc1nc2ccccc2n1CCOc1ccccc1)C1CCCCC1 | . | i | -0.4% | -0.2% | i | .
SMILES | ATXN2 expr inh | KB-V1 MDR tox | TGFb SMAD3 inh | HepG2 tox | KB-3-1 cytotox | ATXN viability
Cc1ccc(/C=C/C(=O)N2CCCC(C)C2)cc1 (stereo not given) | 2.2% | 16.4µM* | -4.5% | -11.0% | i | i
O=C1c2ccc3c4c(ccc(c24)C(=O)N1c1cccc(O)c1)C(=O)N(c1cccc(O)c1)C3=O | . | i | 3.98µM* | 4.47µM* | 16.4µM* | ?
COc1ccc(CN2C(=O)C(C)Nc3ncnc(N4CCOCC4)c32)cc1 (stereo not given) | 0.7% | 18.4µM* | ? | 6.4% | ? | i
COC(=O)c1c(NC(=O)/C=C/c2ccc3c(c2)OCO3)sc(C)c1C | -16.9% | i | -4.8% | 7.0% | i | i
COc1cc(/C=N/Nc2nncn2N)ccc1OCc1c(C)no[n+]1[O-] | . | ? | 7.08µM* | 10µM* | i | i
CCC(C(=O)Nc1cccc(C#N)c1)n1c(=O)c(-c2ccccc2NC(C)=O)nc2ccccc21 (stereo not given) | . | i | ? | -8.5% | ? | .
O=C1c2ccccc2-c2nnc(-c3ccc(F)cc3)cc21 | -34.7% | i | -8.9% | -10.7% | ? | i
CC(=O)c1ccc2c(c1)N(C)c1ccccc1S2 | 3.9% | 23.1µM* | 8.6% | -31.6% | ? | i
CCOC(=O)N1CCN(Cc2nc3c(c(=O)n(C)c(=O)n3C)n2CCCc2ccccc2)CC1 | 0.0% | 9.2µM* | -19.4% | -10.0% | ? | i
CCOc1ccc(NC(=O)CC(C)S(=O)(=O)c2ccc3c(c2)NC(=O)CO3)cc1 (stereo not given) | 31.2% | ? | 14.8% | -16.8% | i | i
CCOC(=O)Cc1csc(NC(=O)/C=C/c2ccc(Br)o2)n1 | . | 14.6µM* | ? | 9.7% | i | i
Cc1cccc(N2C(=O)CN(Cc3sccc3C)C2=S)c1 | -14.0% | 23.1µM* | ? | -26.6% | ? | i
COc1ccc(C(=O)NC(Nc2ccccc2)C(Cl)(Cl)Cl)cc1 (stereo not given) | -17.2% | 8.2µM* | 0.0% | 1.3% | ? | i
CN(C)c1ccc(-c2csc(C(O)(c3ccccc3)C(F)(F)F)n2)cc1 (stereo not given) | 13.5% | i | ? | 15.8µM* | i | i
